Results filed as inconclusive are left out. Active and inactive are the calls of the source. Calls follow the shape of the dose curve; as a rule, active = well fitted inhibition curve with a large enough effect in the signal ratio, with a control signal flat (not every such curve was filed as active); inconclusive = small, poorly fitted or top-dose-only effect, or effect the other way, or a change in a side signal; inactive = no such curve, though single readings can be large or run the other way; the % refers to the signal ratio.
The compounds below were run against Peroxisome proliferator-activated receptor delta (Homo sapiens) (UniProt Q03181) (assay: qHTS assay for small molecule antagonists of peroxisome proliferator-activated receptor delta signaling (AID 588535)). Settings: HEK293T PPARd-UAS-bla, beta-lactamase FRET ratio, 18 h; series mostly up to 76.7 µM; activity change, negative = inhibition: at the top concentration.
Excerpt: NIH Chemical Genomics Center [NCGC] U.S. Environmental Protection Agency [EPA] National Institutes of Environmental Health Sciences [NIEHS] National Toxicology Program [NTP] NCGC Assay Overview The Peroxisome proliferator-activated receptors (PPARs) are lipid-activated transcription factors of the nuclear receptor superfamily with three distinct subtypes namely PPAR alpha, PPAR delta (also called PPAR beta) and PPAR gamma. All these subtypes heterodimerizes with Retinoid X receptor (RXR) and have different physiological functions. […] This role of PPAR delta implicates the potential use of its ligands in the treatment of metabolic disorders.
NCGC Assay Protocol Summary Using a beta-lactamase reporter-gene under control Peroxisome Proliferator-Activated Receptor delta (PPAR-delta) response element, a cell-based assay [GeneBLAzer (PPAR-delta-UAS-bla assay developed by Invitrogen] was used to measure PPAR-delta ligands signaling. GeneBLAzer PPAR-delta-UAS-bla HEK293T cells were used with assay medium containing 2% charcoal/dextran FBS. The assay was performed in clear bottom black Greiner 1536-well plates. Library compounds were measured for their ability to inhibit the reporter gene activity. Compounds were screened in a titration series in 1536-well format. The fluorescence intensity (405 nm excitation, 460/530 nm emission) was measured using an EnVision plate reader. […] Concentration-response titration points for each compound were fitted to the Hill equation yielding concentrations of half-maximal inhibition (IC50) and maximal response (efficacy) values. qHTS protocol for PPAR-delta beta-lactamase assay in antagonist mode [Step] [Parameter] [Value] [Description] 1. Reagent; 5 uL; 4000 cells/well 2. Incubation; 37 C for 5 hrs 3. Compounds; 23 nL; 0.59 nM to 92 uM 4. […] Incubation; 37 C for 18 hrs 7. Detection reagent; 1 uL of CCF4-dye 8. Incubation; RT for 2 hrs 9. Detection; Fluorescence; Envision plate reader

Sequence of Peroxisome proliferator-activated receptor delta (Homo sapiens) (Q03181 whole entry, looked up): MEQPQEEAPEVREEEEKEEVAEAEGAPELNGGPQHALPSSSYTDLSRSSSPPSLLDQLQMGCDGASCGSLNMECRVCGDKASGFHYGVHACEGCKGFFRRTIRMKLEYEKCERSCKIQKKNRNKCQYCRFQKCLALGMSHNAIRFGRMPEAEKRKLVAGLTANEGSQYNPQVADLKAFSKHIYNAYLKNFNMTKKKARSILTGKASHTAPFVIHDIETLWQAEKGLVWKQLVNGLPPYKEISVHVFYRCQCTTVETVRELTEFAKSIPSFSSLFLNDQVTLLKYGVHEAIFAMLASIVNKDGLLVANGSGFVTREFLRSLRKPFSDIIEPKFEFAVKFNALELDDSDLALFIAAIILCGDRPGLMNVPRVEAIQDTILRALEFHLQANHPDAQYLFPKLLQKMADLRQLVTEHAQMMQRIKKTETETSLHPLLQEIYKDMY

Row | SMILES | activity change, negative = inhibition | outcome
1 | CCCCCCCCC1CO1 (stereo not given) | -14.6% (inactive) | –
2 | CCC(Cl)CC(Cl)C(Cl)C(Cl)C(Cl)C(C)Cl (stereo not given) | -17.6% (inactive) | –
3 | CCCCCCc1ccc(-c2ccc(C#N)cc2)cc1 | -4.17% (inactive) | –
4 | Cc1ccc(S(N)(=O)=O)cc1 | – | inactive
5 | Cc1ccc(N)cc1[N+](=O)[O-] | -8.47% (inactive) | –
6 | CCCCC(CC)COCCCN (stereo not given) | -6.5% (inactive) | –
7 | CC(C)OCC1CO1 (stereo not given) | -12.3% (inactive) | –
8 | CC(C)COC(=O)COc1cc(Cl)c(Cl)cc1Cl | -5.24% (inactive) | –
9 | O=C(O)/C=C/c1ccc(/C=C/C(=O)O)cc1 | -28.6% (inactive) | –
10 | O=CC(=O)c1ccccc1 | -19.7% (inactive) | –
11 | Cc1c(N)cccc1Cl | -15.4% (inactive) | –
12 | c1ccc(SCCSc2ccccc2)cc1 | -8.37% (inactive) | –
13 | Brc1cc(Oc2cc(Br)c(Br)c(Br)c2Br)c(Br)c(Br)c1Br | – | inactive
14 | O=[N+]([O-])c1ccc(F)cc1F | -14.7% (inactive) | –
15 | OCC(CO)(CBr)CBr | – | inactive
16 | OC1CCCCC1 | 3.75% (inactive) | –
17 | CN(C)c1ccc(Cc2ccc(N(C)C)cc2)cc1 | – | inactive
18 | C=CC(C)(O)CCCC(C)CCCC(C)CCCC(C)C (stereo not given) | 1.54% (inactive) | –
19 | CC(=O)CC(=O)Nc1ccccc1 | -23.1% (inactive) | –
20 | CCCC(=O)OC(=O)CCC | – | inactive

Row | SMILES | activity change, negative = inhibition | outcome
21 | Cc1cc(-c2ccc(N=Nc3cc(S(=O)(=O)O)c4ccccc4c3N)c(C)c2)ccc1N=Nc1cc(S(=O)(=O)O)c2ccccc2c1N | -18.4% (inactive) | –
22 | NC(=O)c1ccc([N+](=O)[O-])cc1 | -19.3% (inactive) | –
23 | COc1ccc(C)cc1N | -13.8% (inactive) | –
24 | CCOC(=O)C1OC1c1ccccc1 (stereo not given) | -19.9% (inactive) | –
25 | CCCCNCC | -22.9% (inactive) | –
26 | CC(CCC(=O)O)(c1ccc(O)cc1)c1ccc(O)cc1 | – | inactive
27 | O=[N+]([O-])c1cc(N(CCO)CCO)ccc1NCCO | – | inactive
28 | C=C(C#N)C(=O)OCC | -27.9% (inactive) | –
29 | NC(=O)Nc1nc2ccccc2[nH]1 | -21.8% (inactive) | –
30 | CC(=O)Nc1cccc(C)c1 | -1.53% (inactive) | –
31 | Cc1c(C(=O)O)c(O)cc2c1C(=O)c1c(O)c([C@H]3O[C@H](CO)[C@@H](O)[C@H](O)[C@H]3O)c(O)c(O)c1C2=O | -1.51% (inactive) | –
32 | S=C(NC1CCCCC1)NC1CCCCC1 | 7.64% (inactive) | –
33 | c1cc2c3c(c1)ccc1cccc(c13)C2 | -16.1% (inactive) | –
34 | c1ccc(Nc2cccc3ccccc23)cc1 | – | inactive
35 | O=[N+]([O-])c1cc(Cl)c(Cl)c(Cl)c1Cl | 3.86% (inactive) | –
36 | c1c[nH]cn1 | -5.32% (inactive) | –
37 | CCCCC(CC)COP(=O)(OCC(CC)CCCC)OCC(CC)CCCC (stereo not given) | 15.4% (inactive) | –
38 | CCNC(=S)NCC | 14.5% (inactive) | –
39 | COc1ccc([N+](=O)[O-])cc1N | – | inactive
40 | O=C(OCc1ccccc1)c1ccccc1O | – | inactive
